Experimental findings from PubChem BioAssay are described below.

Active and inactive are the calls of the source.

For one test, the target named is Albumin (Bos taurus) (UniProt P02769). The test can be described thus: bovine serum albumin binders on microarray, profiling panel, artefact control for SMM control protein annotation, biochemical, small-molecule microarray, Alexa647 label, 635/667 nm fluorescence (AID 1118).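 Further: score merges 667 nm emission intensity and signal-to-noise per printed compound spot.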 Conditions: BSA-A647 binding, fluorescence 635 nm, higher = more signal.
Chain of Albumin (Bos taurus) (P02769 whole entry, looked up): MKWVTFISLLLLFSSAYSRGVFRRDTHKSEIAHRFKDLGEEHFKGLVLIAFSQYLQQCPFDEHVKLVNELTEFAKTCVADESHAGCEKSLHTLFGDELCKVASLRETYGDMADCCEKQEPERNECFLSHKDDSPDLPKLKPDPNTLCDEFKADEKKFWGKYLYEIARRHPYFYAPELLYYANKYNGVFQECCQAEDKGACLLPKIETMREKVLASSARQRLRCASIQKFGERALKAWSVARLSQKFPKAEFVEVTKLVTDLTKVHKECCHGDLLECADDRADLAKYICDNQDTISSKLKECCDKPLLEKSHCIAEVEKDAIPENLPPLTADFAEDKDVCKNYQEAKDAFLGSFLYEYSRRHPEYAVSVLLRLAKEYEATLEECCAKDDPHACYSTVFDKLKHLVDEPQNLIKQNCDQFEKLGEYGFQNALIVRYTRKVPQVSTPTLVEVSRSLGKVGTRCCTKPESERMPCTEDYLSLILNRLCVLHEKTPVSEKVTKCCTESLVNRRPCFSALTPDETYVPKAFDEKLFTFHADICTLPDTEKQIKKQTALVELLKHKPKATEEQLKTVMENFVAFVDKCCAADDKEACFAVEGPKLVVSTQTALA
Test [1] can be described thus: small-molecule microarray binders of probe aXIP, primary screen, biochemical, NeuroSMM set, 635/667 nm fluorescence (AID 1119).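 Further: probe is the protein aXip251-270 applied at 1 µg/mL to compound-printed slides; binding of probe to printed compounds measured as 667 nm fluorescence plus signal to noise.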 As to conditions: higher = more signal, called active from +8 up or from −8 down.
Test [2] in a line: small-molecule binders of probe aNOTCH3, primary screen, biochemical, small-molecule microarray, 635/667 nm fluorescence (AID 1120).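 Further: probe is a biotin-tagged antibody raised against NOTCH3 rather than NOTCH3 protein; score merges spot fluorescence near 667 nm with spot signal to noise.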 Conditions: higher = more signal.
A short description of test [3]: small-molecule binders of probe aNOTCH2, primary screen, biochemical, small-molecule microarray, 635/667 nm fluorescence (AID 1121).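 Further: score merges feature fluorescence read at 667 nm with its signal to noise.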 As to conditions: higher = more signal.
Test [4] deals with Carbonic anhydrase 2 (Homo sapiens) (UniProt P00918). The test can be described thus: CAII small-molecule binders, profiling panel, biochemical, small-molecule microarray, Alexa647-labelled CAII (AID 1122). As to conditions: CAII-A647 binding fluorescence, higher = more signal.
Test [5] in a line: COS7 lysate on small-molecule microarray, probe aHis, 635 nm (AID 1123).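 Further: z-score combines 667nm fluorescence intensity with signal-to-noise per printed compound spot.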 As to conditions: COS7 cell lysate, fluorescence, higher = more signal.
The nature of test [6]: compound binding in COS7 lysate, probe aLAP1, primary screen, cell lysate, small-molecule microarray (AID 1124).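 Further: lysate comes from COS7 cells expressing LAP1 and is applied at 0.3 µg/mL; score merges spot fluorescence near 667 nm with signal-to-noise over triplicate slides.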 As to conditions: probe aLAP1, fluorescence, higher = more signal.
Another test relates to Sam68 (KHDRBS1). The test can be described thus: Sam68 small-molecule binders, primary screen, biochemical, small-molecule microarray, 635 nm fluorescence (AID 1125).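 Further: score merges 667 nm channel intensity with signal to noise over triplicate slides.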 Conditions: small-molecule microarray binding, higher = more signal.
In test [7] the test system is Chordin-like protein 2 (CHRDL2). Kind of test: CHRDL2 small-molecule binders, primary screen, biochemical, small-molecule microarray, 635 nm fluorescence (AID 1126).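 Further: printed compound slides probed with Chrdl2 protein at 4 µg/mL for 1 h at 4 C; score merges 667 nm emission intensity with signal to noise over three replicate slides.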 As to conditions: small-molecule microarray binding, fluorescence 635 nm; higher = more signal.
Test [8] addresses Concanavalin-A (Canavalia ensiformis) (UniProt P02866). The test can be described thus: ConA small-molecule binders, primary screen, artefact control for SMM control protein annotation, biochemical, small-molecule microarray, Alexa647 label, 635 nm (AID 1127).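 Further: z combines 667 nm emission intensity with signal-to-noise across three replicate slides.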 Conditions: ConA-A647 binding fluorescence, higher = more signal.
Test [9] can be described thus: anti-His antibody binders, primary screen, artefact control for SMM control protein annotation, biochemical, small-molecule microarray, 635 nm fluorescence (AID 1128).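 Further: score merges feature fluorescence with signal-to-noise for each printed compound spot.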 Conditions: anti-His Alexa647 antibody binding, higher = more signal.
Test [10] deals with Human papillomavirus type 1a E7 protein (residues 1-88). Kind of test: HPV1a E7 small-molecule binders, primary screen, biochemical, small-molecule microarray, residues 1-88, 635 nm (AID 1129). Conditions: small-molecule microarray binding, fluorescence 635 nm; higher = more signal.
Test [11] concerns the target Focal adhesion kinase 1 (Homo sapiens) (UniProt Q05397). Kind of test: small-molecule microarray binders of FAK, primary screen, biochemical, 635/667 nm fluorescence, BSA, DTT (AID 1130).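 Further: composite of spot emission at 667 nm and signal to noise over triplicate slides.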 As to conditions: PTK2 binding, 635 nm fluorescence, higher = more signal.
For test [12], the system named is Fibrinogen (Alexa647-labelled). Kind of test: fibrinogen binders on compound microarrays, profiling panel, artefact control for SMM control-protein annotation, biochemical, small-molecule microarray, 635/667 nm fluorescence (AID 1131).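 Further: z-score merges 667 nm fluorescence with per-spot signal-to-noise over triplicate slides.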 Conditions: fibrinogen-A647 binding fluorescence, higher = more signal.
The target of test [13] is Follistatin (Homo sapiens) (UniProt P19883). Kind of test: follistatin binders on small-molecule microarrays, primary screen, biochemical, small-molecule microarray, 635/667 nm fluorescence (AID 1132). As to conditions: FST binding, 635 nm fluorescence, higher = more signal.
Chain of Follistatin (Homo sapiens) (P19883 whole entry, looked up): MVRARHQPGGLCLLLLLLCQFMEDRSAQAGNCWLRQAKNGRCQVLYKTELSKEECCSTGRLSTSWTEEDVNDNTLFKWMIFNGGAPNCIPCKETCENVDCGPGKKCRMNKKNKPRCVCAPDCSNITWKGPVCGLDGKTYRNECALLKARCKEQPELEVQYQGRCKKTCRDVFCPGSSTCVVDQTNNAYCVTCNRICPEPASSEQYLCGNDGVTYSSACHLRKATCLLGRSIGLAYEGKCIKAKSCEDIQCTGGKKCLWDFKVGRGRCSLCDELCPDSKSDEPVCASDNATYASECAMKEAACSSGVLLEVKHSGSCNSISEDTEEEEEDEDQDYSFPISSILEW
Test [14] concerns the target Fibroblast growth factor 2 (Homo sapiens) (UniProt P09038). Kind of test: FGF2 binders on small-molecule microarrays, primary screen, biochemical, small-molecule microarray, 635/667 nm fluorescence (AID 1133). Conditions: small-molecule microarray binding, FGF2, fluorescence 635/667; higher = more signal.
Test [15] in a line: mitochondrial membrane potential change in A549 cells, profiling panel, cell-based, JC-1 fluorescence, basal, 24 h, 100 nL (AID 1138).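 Further: A549 lung adenocarcinoma cells under basal conditions with no added stimulus; test concentration not given here.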 Conditions: higher = more signal.
Another test deals with Lefty1. Kind of test: Lefty1 binders on small-molecule microarrays, primary screen, biochemical, small-molecule microarray, 635/667 nm fluorescence (AID 1139). As to conditions: small-molecule microarray binding, fluorescence 635/667; higher = more signal.
Test [16] has as its system wheat germ agglutinin (Triticum aestivum), Alexa647-labelled. Kind of test: wheat germ agglutinin binders on compound microarrays, profiling panel, artefact control for SMM control-protein annotation, biochemical, small-molecule microarray, 635/667 nm fluorescence (AID 1140).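 Further: score merges 667 nm feature emission with signal to noise over triplicate slides.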 Conditions: WGA-A647 binding, 635 nm fluorescence, higher = more signal.
In test [17] the target is Luciferin 4-monooxygenase (Photinus pyralis) (UniProt P08659). The test can be described thus: firefly luciferase enzyme inhibitors, primary screen, biochemical, luminescence, purified enzyme, 2006 set (AID 1141).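 Further: cell-free assay with purified firefly luciferase at 100 ng per well in PBS; test concentration not given here.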 As to conditions: SteadyGlo luminescence, 30 min, higher = more signal, called active from +8 up or from −8 down.
Chain of Luciferin 4-monooxygenase (Photinus pyralis) (P08659 whole entry, looked up): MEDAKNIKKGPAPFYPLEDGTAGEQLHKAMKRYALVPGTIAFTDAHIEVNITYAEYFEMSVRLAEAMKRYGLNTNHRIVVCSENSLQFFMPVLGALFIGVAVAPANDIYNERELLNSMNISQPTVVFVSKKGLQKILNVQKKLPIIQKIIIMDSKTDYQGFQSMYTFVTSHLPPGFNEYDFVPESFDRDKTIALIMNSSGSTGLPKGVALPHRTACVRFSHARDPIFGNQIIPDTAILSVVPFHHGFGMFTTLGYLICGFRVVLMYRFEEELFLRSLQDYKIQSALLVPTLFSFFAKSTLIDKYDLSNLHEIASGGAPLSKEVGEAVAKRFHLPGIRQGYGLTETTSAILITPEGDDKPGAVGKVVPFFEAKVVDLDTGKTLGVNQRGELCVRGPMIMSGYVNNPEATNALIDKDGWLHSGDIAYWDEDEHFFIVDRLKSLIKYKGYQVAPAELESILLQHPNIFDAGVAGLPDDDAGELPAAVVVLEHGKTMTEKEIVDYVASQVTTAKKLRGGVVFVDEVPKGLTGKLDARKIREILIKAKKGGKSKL

Chain of Concanavalin-A (Canavalia ensiformis) (P02866 whole entry, looked up): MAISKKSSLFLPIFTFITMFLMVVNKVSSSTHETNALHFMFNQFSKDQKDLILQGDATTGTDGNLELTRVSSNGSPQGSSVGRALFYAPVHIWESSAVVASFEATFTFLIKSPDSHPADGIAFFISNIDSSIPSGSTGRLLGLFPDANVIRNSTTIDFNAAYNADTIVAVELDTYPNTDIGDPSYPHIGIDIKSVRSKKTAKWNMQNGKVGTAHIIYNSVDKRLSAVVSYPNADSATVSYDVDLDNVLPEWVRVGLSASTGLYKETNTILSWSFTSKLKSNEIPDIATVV
Chain of Focal adhesion kinase 1 (Homo sapiens) (Q05397 whole entry, looked up): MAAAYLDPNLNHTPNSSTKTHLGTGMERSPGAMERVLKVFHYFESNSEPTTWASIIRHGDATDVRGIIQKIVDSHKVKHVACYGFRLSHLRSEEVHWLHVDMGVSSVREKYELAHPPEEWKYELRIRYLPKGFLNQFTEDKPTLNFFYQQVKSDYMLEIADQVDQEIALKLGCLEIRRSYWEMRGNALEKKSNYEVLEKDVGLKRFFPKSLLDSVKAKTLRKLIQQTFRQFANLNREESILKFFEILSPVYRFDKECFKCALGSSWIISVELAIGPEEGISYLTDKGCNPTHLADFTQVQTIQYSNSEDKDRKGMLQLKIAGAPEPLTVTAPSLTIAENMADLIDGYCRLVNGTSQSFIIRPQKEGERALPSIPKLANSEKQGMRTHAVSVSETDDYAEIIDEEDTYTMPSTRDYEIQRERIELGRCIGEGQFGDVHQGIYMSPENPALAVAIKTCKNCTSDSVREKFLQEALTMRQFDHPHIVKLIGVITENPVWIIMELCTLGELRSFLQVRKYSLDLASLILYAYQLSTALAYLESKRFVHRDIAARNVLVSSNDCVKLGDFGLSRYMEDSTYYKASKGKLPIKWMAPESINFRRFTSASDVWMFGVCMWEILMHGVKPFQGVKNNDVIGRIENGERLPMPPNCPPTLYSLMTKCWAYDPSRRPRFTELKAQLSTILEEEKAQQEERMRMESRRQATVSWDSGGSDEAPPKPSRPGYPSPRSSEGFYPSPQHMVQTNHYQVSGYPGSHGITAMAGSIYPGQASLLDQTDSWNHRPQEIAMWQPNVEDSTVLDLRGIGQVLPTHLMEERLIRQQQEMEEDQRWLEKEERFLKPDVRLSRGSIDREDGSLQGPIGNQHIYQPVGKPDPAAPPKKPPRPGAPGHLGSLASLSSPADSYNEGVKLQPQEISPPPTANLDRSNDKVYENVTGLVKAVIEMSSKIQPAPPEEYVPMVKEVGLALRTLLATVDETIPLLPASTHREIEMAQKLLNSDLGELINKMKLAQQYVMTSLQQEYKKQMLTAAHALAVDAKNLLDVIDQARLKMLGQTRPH
Chain of Fibroblast growth factor 2 (Homo sapiens) (P09038 whole entry, looked up): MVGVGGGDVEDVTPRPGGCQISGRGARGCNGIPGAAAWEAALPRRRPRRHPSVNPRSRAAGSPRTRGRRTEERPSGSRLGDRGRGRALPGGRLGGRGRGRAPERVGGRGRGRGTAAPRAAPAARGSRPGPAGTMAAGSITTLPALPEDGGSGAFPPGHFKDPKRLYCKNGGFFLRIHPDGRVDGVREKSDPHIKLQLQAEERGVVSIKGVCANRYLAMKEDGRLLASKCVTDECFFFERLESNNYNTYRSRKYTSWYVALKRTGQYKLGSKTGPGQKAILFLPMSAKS

For `O=C(O)[C@@H]1[C@@H]2C(=O)N(c3ccccc3)C(=O)[C@@H]2C[C@@H]1Sc1ccccc1`, the composite z-score is -0.037 with Albumin (Bos taurus); -0.0932 in test [2]; -0.0572 in test [3]; 0.526 in test [4]; 0.796 in [5]; 0.627 in [6]. The composite z-score in the test with Sam68 (KHDRBS1) was -0.983; in test [7], -1.06; in [8], -0.607; in test [9], -0.102; in test [10], -0.683; in test [11], 0.236. Moreover, the composite z-score in [12] is -1.02; in test [13], -1.19; in [14], -1.16; with Lefty1, -1.07; in test [16] it was 0.627. In addition, the composite Z-score in test [1] is 0.0618 (inactive). In addition, the z-score in [15] is -0.677; in test [17], 1.35 (inactive).

Take `COc1cc2c(cc1O)C=[N+](Cc1sc3ccccc3c1Cl)CC2`: the composite z-score was 0.606 with Albumin (Bos taurus); -0.0546 in [2]; -0.0658 in test [3]; 0.742 in [4]; 0.491 in test [5]; 0.361 in [6]. In addition, the composite z-score with Sam68 (KHDRBS1) is -0.291; in test [7] it was 0.496; in test [8], 0.968; in test [9], 0.505; in [10], 0.0341; in [11], -0.292. The composite z-score in test [12] stood at 0.257; in test [13], 0.609; in [14], 0.182; in the test on Lefty1, 0.0893; in [16], 0.311. Besides, the composite Z-score in test [1] is 0.0375 (inactive). Further, the z-score in [15] is -0.571; in test [17] it was 0.5 (inactive).

Consider `O=C1O[C@@H](c2ccccc2)[C@@H](c2ccccc2)N2[C@@H](c3ccc(OCCO)cc3)[C@]3(C(=O)Nc4ccc(C#CC5=CCCCC5)cc43)[C@@H](C(=O)NC[C@H](O)c3ccccc3)[C@H]12`, for which the composite z-score in the test with Albumin (Bos taurus) was -0.948; in [2], 1.03; in [3] it was 0.338; in test [4] it was 0.117; in test [5], 1.57; in test [6] it was 0.109. Moreover, the composite z-score in the test with Sam68 (KHDRBS1) is 1.3; in test [7], 1.16; in [8] it was 1.17; in [9], 2.25; in test [10], 1.21; in test [11], 0.234. The composite z-score in test [12] was determined as 0.829; in test [13], 1.42; in test [14], 1.38; in the test on Lefty1 it was 1.25; in test [16], 0.254. The composite Z-score in [1] is -0.176 (inactive). Besides, the z-score in [15] was -1.48; in test [17] it was -0.773 (inactive).

Regarding `COc1ccc([Si](C)(C)[C@@H]2[C@@H](CC(=O)N3CCC[C@H]3CO)O[C@]3(C(=O)N(Cc4cccc(N5C(=O)COc6ccccc65)c4)c4ccccc43)[C@H]2C)cc1`, the composite z-score with Albumin (Bos taurus) is 0.577; in [2], -0.0821; in test [3], -0.167; in test [4], 0.462; in test [5] it was 0.664; in test [6] it was 0.271. Moreover, the composite z-score with Sam68 (KHDRBS1) turned out to be 1.3; in test [7], 0.291; in [8], 1.12; in test [9] it was 1.43; in [10], 1.21; in [11] it was 0.438. Further, the composite z-score in [12] was 0.711; in test [13], 0.821; in [14] it was 1.22; with Lefty1 it was 0.984; in test [16], 1.15. Further, the composite Z-score in test [1] is 0.254 (inactive). Besides, the values for the z-score in test [15] and in test [17] were -0.522 and -0.23 (inactive), respectively.

For the molecule `COC(=O)C1(CC(C)C)C=C2C(=C(c3ccccc3)C(=O)C2C)CN1` (stereo not given), the composite z-score with Albumin (Bos taurus) worked out at 0.581; in [2] it was 1.31; in test [3] it was 0.54; in test [4], 0.502; in test [5] it was 2.15; in [6], 0.407. The composite z-score with Sam68 (KHDRBS1) is -0.213; in test [7], -0.521; in test [8], -0.991; in test [9] it was 1.75; in test [10] it was 0.166; in test [11], 0.879. The composite z-score in test [12] turned out to be 0.579; in test [13], 0.111; in [14] it was 0.953; in the test with Lefty1 it was 0.0364; in [16] it was 0.663. For the same molecule, in test [1], the composite Z-score is 0.465 (inactive). In addition, the z-score in test [15] was 0.674; in test [17], 0.53 (inactive).

Turning to `CCCCC(CC)C(O)C1C=CC2C(=O)N(C)C(=O)C2N1Nc1ccccc1` (stereo not given), the composite z-score with Albumin (Bos taurus) was 0.928; in test [2], 0.0934; in test [3] it was -0.0804; in [4] it was 0.655; in test [5] it was 1.99; in test [6], 0.245. Besides, the composite z-score in the test on Sam68 (KHDRBS1) was 1.31; in test [7], -0.113; in test [8], 0.586; in [9], 1.51; in test [10], 1.21; in test [11] it was 0.592. Further, the composite z-score is 0.852 in test [12]; 0.22 in [13]; -0.364 in test [14]; -0.118 with Lefty1; 0.795 in [16]. Besides, the composite Z-score in test [1] was 0.576 (inactive). The values for the z-score in test [15] and in test [17] were 0.665 and 0.546 (inactive), respectively.
